Consider eight compounds from PubChem BioAssay (NCI).

Experiment [1] in a line: NCI Yeast Anticancer Drug Screen. Data for the rad50 strain (AID 155).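 Further: 0% = growth of vehicle-only cultures of the same strain.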 The note with it: S. cerevisiae rad50 strain growth inhibition, stronger effect = higher value. The method in brief: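 DNA repair mutant yeast, compound exposure, growth read-out; inhibition is taken relative to vehicle.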
Experiment [2] is described as follows: NCI Yeast Anticancer Drug Screen. Data for the mec2-1 strain (AID 157). The note with it: S. cerevisiae mec2-1 strain, stronger effect = higher value. An outline of the steps:
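Growth inhibition is read against vehicle-treated controls after compound exposure of the mec2-1 yeast strain, which is defective in DNA damage repair or cell cycle control.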

A short description of experiment [3]: NCI Yeast Anticancer Drug Screen. Data for the sgs1 mgt1 strain (AID 161).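 Further: 0% = growth of cultures given vehicle only.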 The note with it: S. cerevisiae sgs1 mgt1 strain, stronger effect = higher value. The method in brief: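 Yeast cells carrying a defined DNA-repair defect were exposed to test compounds. Growth inhibition was measured relative to vehicle-treated controls.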
Experiment [4] is described as follows: NCI Yeast Anticancer Drug Screen. Data for the cln2 rad14 strain (AID 165).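 Further: 0% = growth equal to vehicle treated cultures.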 The note with it: S. cerevisiae cln2 rad14 strain, stronger effect = higher value. The method in brief: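 Growth inhibition, relative to vehicle-treated controls, is the read-out. The test organism is a yeast strain with defined genetic alterations, cln2 rad14.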
A short description of experiment [5]: NCI Yeast Anticancer Drug Screen. Data for the bub3 strain (AID 167). The note with it: S. cerevisiae bub3 mutant strain, stronger effect = higher value. An outline of the steps:
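In this screen, a yeast mutant lacking normal mitotic checkpoint function is challenged with compound. Relative growth versus vehicle gives the inhibition value.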

Experiment [6] in a line: NCI Yeast Anticancer Drug Screen. Data for the mlh1 rad18 strain (AID 175). The note with it: S. cerevisiae mlh1 rad18 strain growth inhibition, stronger effect = higher value. The method in brief: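 Cells of a genetically altered yeast strain, deficient in DNA damage repair, were treated with compound. Their growth was then compared with that of vehicle-treated cultures to give inhibition.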

Where [7] appears, read: at 5.0 µM (retest, dose inferred, filed as 0.5).
Where [8] appears, read: at 50.0 µM (retest, dose inferred, filed as 5.0).

Values joined by “and” are separate entries in the source; they are usually repeats but may differ in a detail not shown here. Identical values can stand only once. This is part of a sample that, as a whole, favours compounds with a hit. Of some 79,000 tested, about 15% had one in any assay. Values without a mark were called inactive. Active and inactive are the calls of the source. No stated cut-off is given here; in the data, active means growth inhibition above about 70%; inactive means the rest.

On to `CC[CH2][Sn]([F])([F])[CH2]CC`, for which the growth inhibition in experiment [1] (setting [7]) was 20%; in experiment [1] (setting [8]), 94% (active); in experiment [1] (at 50.0 µM), 83% (active); in experiment [2] (setting [7]), 12%; in experiment [2] (setting [8]), 97% (active); in experiment [2] (at 50.0 µM), 87.7% (active). Moreover, the growth inhibition in experiment [3] (setting [7]) was 11%; in experiment [3] (setting [8]), 94% (active); in experiment [3] (at 50.0 µM), 84.7% (active); in experiment [4] (setting [7]), 17%; in experiment [4] (setting [8]), 91% (active); in experiment [4] (at 50.0 µM) it was 83.5% (active). Moreover, the growth inhibition in experiment [5] (setting [7]) is 14%; in experiment [5] (setting [8]), 96% (active); in experiment [5] (at 50.0 µM) it was 81.2% (active); in experiment [6] (setting [7]), 13%; in experiment [6] (setting [8]), 95% (active); in experiment [6] (at 50.0 µM), 86.5% (active).

In the case of `Cc1cccc(OCC(O)CN2CC2)c1` (centres undefined), the growth inhibition in experiment [1] (setting [7]) was 2%; in experiment [1] (setting [8]), 64%; in experiment [1] (at 50.0 µM) it was 87.4% (active); in experiment [2] (setting [7]), 4%; in experiment [2] (setting [8]) it was 52%; in experiment [2] (at 50.0 µM) it was 89.8% (active). Also, the growth inhibition in experiment [3] (setting [7]) is 4%; in experiment [3] (setting [8]), 78% (active); in experiment [3] (at 50.0 µM), 89.4% (active); in experiment [4] (setting [7]), 4%; in experiment [4] (setting [8]), 34%; in experiment [4] (at 50.0 µM) it was 87.8% (active). Besides, the growth inhibition in experiment [5] (setting [7]) is -1%; in experiment [5] (setting [8]) it was 34%; in experiment [5] (at 50.0 µM) it was 87.8% (active); in experiment [6] (setting [7]), 2%; in experiment [6] (setting [8]), 95% (active); in experiment [6] (at 50.0 µM), 88.5% (active).

On to `CCCCCOC(=O)CCl`, for which the growth inhibition in experiment [1] (setting [7]) is 8%; in experiment [1] (setting [8]), 69%; in experiment [1] (at 50.0 µM) it was 54.7%; in experiment [2] (setting [7]), 1%; in experiment [2] (setting [8]) it was 16%; in experiment [2] (at 50.0 µM), 1.75%. In addition, the growth inhibition was 4% in experiment [3] (setting [7]); 40% in experiment [3] (setting [8]); 32.2% in experiment [3] (at 50.0 µM); 1% in experiment [4] (setting [7]); 8% in experiment [4] (setting [8]); 16.5% in experiment [4] (at 50.0 µM). The growth inhibition is 0% in experiment [5] (setting [7]); -5% in experiment [5] (setting [8]); -27.6% in experiment [5] (at 50.0 µM); 11% in experiment [6] (setting [7]); 32% in experiment [6] (setting [8]); 19.4% in experiment [6] (at 50.0 µM).

`CC1([CH2][Hg][I])CS(=O)(=O)CC(C)([CH2][Hg][I])O1` (centres undefined): the growth inhibition was 99% (active) in experiment [1] (setting [7]); 98% (active) in experiment [1] (setting [8]); 95.7% (active) in experiment [1] (at 50.0 µM); 100% (active) in experiment [2] (setting [7]); 99% (active) in experiment [2] (setting [8]); 98% (active) in experiment [2] (at 50.0 µM). Besides, the growth inhibition was 100% (active) in experiment [3] (setting [7]); 99% (active) in experiment [3] (setting [8]); 97.3% (active) in experiment [3] (at 50.0 µM); 99% (active) in experiment [4] (setting [7]); 98% (active) in experiment [4] (setting [8]); 96% (active) in experiment [4] (at 50.0 µM). The growth inhibition is 100% (active) in experiment [5] (setting [7]); 99% (active) in experiment [5] (setting [8]); 97.8% (active) in experiment [5] (at 50.0 µM); 99% (active) in experiment [6] (setting [7]); 98% (active) in experiment [6] (setting [8]); 96.2% (active) in experiment [6] (at 50.0 µM).

On to `CCCCCCCCCCCCCC(=O)O`, for which the growth inhibition in experiment [1] (setting [7]) was -7%; in experiment [1] (setting [8]), 18%; in experiment [1] (at 50.0 µM), 4.15% and 34.9%; in experiment [2] (setting [7]) it was 11%; in experiment [2] (setting [8]) it was 63%; in experiment [2] (at 50.0 µM) it was 7.2% and -10.9%. The growth inhibition in experiment [3] (setting [7]) is 11%; in experiment [3] (setting [8]) it was 88% (active); in experiment [3] (at 50.0 µM), 15.4% and 27.3%; in experiment [4] (setting [7]), 1%; in experiment [4] (setting [8]) it was 20%; in experiment [4] (at 50.0 µM), 66.5% and 24.1%. Further, the growth inhibition in experiment [5] (setting [7]) is -7%; in experiment [5] (setting [8]) it was 29%; in experiment [5] (at 50.0 µM), 57.7% and 11.7%; in experiment [6] (setting [7]), 5%; in experiment [6] (setting [8]), 87% (active); in experiment [6] (at 50.0 µM), -6.2% and 13.4%.

Turning to `Cc1cc(N(CCCl)CCCl)ccc1C=Nc1ccc(-c2csc(COc3ccccc3)n2)c(Cl)c1`, the growth inhibition in experiment [1] (setting [7]) is 4%; in experiment [1] (setting [8]), 93% (active); in experiment [1] (at 50.0 µM), 94% (active); in experiment [2] (setting [7]), -13%; in experiment [2] (setting [8]), 90% (active); in experiment [2] (at 50.0 µM) it was 95.6% (active). The growth inhibition is 23% in experiment [3] (setting [7]); 95% (active) in experiment [3] (setting [8]); 95% (active) in experiment [3] (at 50.0 µM); -10% in experiment [4] (setting [7]); 94% (active) in experiment [4] (setting [8]); 89.1% (active) in experiment [4] (at 50.0 µM). Moreover, the growth inhibition was 6% in experiment [5] (setting [7]); 91% (active) in experiment [5] (setting [8]); 90.3% (active) in experiment [5] (at 50.0 µM); 52% in experiment [6] (setting [7]); 94% (active) in experiment [6] (setting [8]); 94.5% (active) in experiment [6] (at 50.0 µM).

With `c1ccc2c(c1)[nH]c1c2cc[n+]2cc3c(cc12)CCCC3`, the growth inhibition is 30% and 19% in experiment [1] (setting [7]); 79% (active) and 97% (active) in experiment [1] (setting [8]); 89.2% (active) and 91.5% (active) in experiment [1] (at 50.0 µM); 51% and 19% in experiment [2] (setting [7]); 85% (active) and 97% (active) in experiment [2] (setting [8]); 89.6% (active) and 91.6% (active) in experiment [2] (at 50.0 µM). Besides, the growth inhibition in experiment [3] (setting [7]) was 45% and 26%; in experiment [3] (setting [8]), 97% (active) and 98% (active); in experiment [3] (at 50.0 µM) it was 91.9% (active); in experiment [4] (setting [7]), 55% and 26%; in experiment [4] (setting [8]) it was 97% (active) and 89% (active); in experiment [4] (at 50.0 µM), 83.2% (active). In addition, the growth inhibition in experiment [5] (setting [7]) is 68% and 33%; in experiment [5] (setting [8]) it was 96% (active) and 98% (active); in experiment [5] (at 50.0 µM), 91.3% (active); in experiment [6] (setting [7]) it was 29% and 27%; in experiment [6] (setting [8]), 89% (active) and 98% (active); in experiment [6] (at 50.0 µM), 88.7% (active) and 86.2% (active).

As to `CS(=O)(=O)[O-].CS(=O)(=O)[O-].NC1CCCCC1N.[Pt+4]` (centres undefined), the growth inhibition in experiment [1] (setting [7]) is 99% (active); in experiment [1] (setting [8]) it was 99% (active); in experiment [1] (at 50.0 µM), 90.7% (active); in experiment [2] (setting [7]), 100% (active); in experiment [2] (setting [8]), 99% (active); in experiment [2] (at 50.0 µM) it was 91.2% (active). Moreover, the growth inhibition in experiment [3] (setting [7]) was 100% (active); in experiment [3] (setting [8]), 99% (active); in experiment [3] (at 50.0 µM), 92% (active); in experiment [4] (setting [7]), 100% (active); in experiment [4] (setting [8]), 99% (active); in experiment [4] (at 50.0 µM) it was 90.9% (active). The growth inhibition in experiment [5] (setting [7]) is 99% (active); in experiment [5] (setting [8]), 99% (active); in experiment [5] (at 50.0 µM), 91.2% (active); in experiment [6] (setting [7]) it was 99% (active); in experiment [6] (setting [8]) it was 98% (active); in experiment [6] (at 50.0 µM), 88.3% (active).
